# About 10,000 (3%) of roughly 330,000 compounds were called active. The full list was thinned out, with actives kept by preference. A number with no mark means an inactive call.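 The calls were made as follows: active = inhibition of at least 50% at 8 µM in the primary screen; inactive = the rest.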
# Target: Protein Mdm4 (Homo sapiens) + E3 ubiquitin-protein ligase Mdm2 (Homo sapiens) (UniProt O15151+Q00987)
# Experiment: disruptors of Mdm2/MdmX RING complex – cell-based, luminescence, split luciferase, SaOS-2, uHTS, primary screen (AID 485346)
# Conditions: SaOS-2 split-luciferase Mdm2/MdmX complementation, at 8 µM, stronger effect = higher value
# Chain of Protein Mdm4 (Homo sapiens) + E3 ubiquitin-protein ligase Mdm2 (Homo sapiens) (O15151 whole entry, looked up): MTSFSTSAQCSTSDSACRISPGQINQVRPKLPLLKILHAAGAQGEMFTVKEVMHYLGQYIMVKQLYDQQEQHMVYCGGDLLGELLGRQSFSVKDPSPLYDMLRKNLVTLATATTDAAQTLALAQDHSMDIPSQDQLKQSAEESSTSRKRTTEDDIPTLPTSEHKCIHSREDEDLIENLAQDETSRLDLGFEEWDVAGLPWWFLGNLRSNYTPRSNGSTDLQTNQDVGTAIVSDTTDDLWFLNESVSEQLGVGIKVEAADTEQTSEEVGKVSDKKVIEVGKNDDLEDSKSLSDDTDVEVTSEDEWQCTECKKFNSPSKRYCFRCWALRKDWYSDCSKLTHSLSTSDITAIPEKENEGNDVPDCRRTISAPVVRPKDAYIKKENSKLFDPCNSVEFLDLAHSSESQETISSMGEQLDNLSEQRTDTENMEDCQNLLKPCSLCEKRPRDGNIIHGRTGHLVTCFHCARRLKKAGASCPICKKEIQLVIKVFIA
# Chain of Protein Mdm4 (Homo sapiens) + E3 ubiquitin-protein ligase Mdm2 (Homo sapiens) (Q00987 whole entry, looked up): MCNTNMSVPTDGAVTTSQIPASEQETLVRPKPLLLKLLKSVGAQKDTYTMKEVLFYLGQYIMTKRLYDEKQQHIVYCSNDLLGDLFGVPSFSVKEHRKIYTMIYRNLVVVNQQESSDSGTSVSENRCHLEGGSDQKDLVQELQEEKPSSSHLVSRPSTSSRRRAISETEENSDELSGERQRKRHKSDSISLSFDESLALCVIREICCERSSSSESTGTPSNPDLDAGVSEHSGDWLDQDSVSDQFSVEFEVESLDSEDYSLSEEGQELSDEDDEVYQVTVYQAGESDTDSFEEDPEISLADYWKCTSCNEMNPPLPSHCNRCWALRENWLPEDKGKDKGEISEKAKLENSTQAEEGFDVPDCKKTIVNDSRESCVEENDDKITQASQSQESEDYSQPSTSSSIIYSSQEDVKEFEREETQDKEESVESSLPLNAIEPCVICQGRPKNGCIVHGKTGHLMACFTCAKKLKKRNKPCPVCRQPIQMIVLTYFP
row,Structure (SMILES),inhibition
1,O=C(Nc1nonc1-c1ccc(Cl)cc1)c1ccco1,3.32%
2,O=C(CN1CCN(S(=O)(=O)c2ccc3ccccc3c2)CC1)NC(=O)NC1CCCCC1,40.4%
3,Cc1c(NS(=O)(=O)c2cc(C(=O)NCCc3ccc(F)cc3)cc(Cl)c2Cl)c(=O)n(-c2ccccc2)n1C,1.11%
4,COc1cccc(OCc2nnc3n2N=C(c2ccccc2)C(CC(=O)O)S3)c1 (stereo unspecified),-4%
5,Cc1cccc(NC(=O)c2nc(S(=O)(=O)Cc3ccccc3)ncc2Cl)c1,97.5% (active)
6,C=CCOc1c2ccc(C(=O)N(CC)c3ccc(OC)cc3)cc2nn1C,13.6%
7,Cc1ccc(-c2ccc(/C=C(\C#N)C(N)=S)o2)c([N+](=O)[O-])c1,-46.3%
8,Cc1ccc(NC(=O)C2CC2)cc1S(=O)(=O)N1CCOCC1,-2.88%
9,COc1ccc(C2CC(c3ccc([N+](=O)[O-])cc3)=NN2C(C)=O)cc1 (stereo unspecified),-14%
10,CCCn1nc(C(=O)Nc2ccc3nc(C)sc3c2)c2ccccc2c1=O,65.5% (active)
11,CCCn1nc(C(=O)NNC(=O)CSCC(=O)Nc2cc(C)on2)c2ccccc2c1=O,-23.6%
12,Cc1ccc(OCC(=O)OC(C)CN(C)Cc2ccccc2)cc1 (stereo unspecified),-13.3%
13,COc1ccc(NC(=O)CN(C)C(=O)c2cccc(S(=O)(=O)N3CCN(c4ccccc4)CC3)c2)cc1,17%
14,COc1cccc2sc(N(CCCN(C)C)C(=O)C(c3ccccc3)c3ccccc3)nc12,92.5% (active)
15,CCC1=Nc2cc(C(=O)NCCN3CCCC3)ccc2Sc2ccc(C)cc21,22.7%
16,O=C(NC1CCc2ccccc21)C12CN(Cc3ccccc3)CC1C(c1cccc([N+](=O)[O-])c1)=NO2 (stereo unspecified),0.069%
17,CCC(CO)Oc1cc(NCc2ccccc2)c2ncn(C3CCCC3)c2c1 (stereo unspecified),7.28%
18,O=C(Nc1ccncc1)Nc1ccc(F)cc1,14%
19,N#Cc1c(NCCO)ccc([N+](=O)[O-])c1NCCO,-1.81%
20,CC(=O)c1ccc(S(=O)(=O)N2CCC3(CC2)OCCO3)cc1,-6.56%
21,Cc1cccc(-c2oc3ccc(-c4ccc5c(c4)OCO5)cc3c2C#Cc2cncn2C)c1,62.2% (active)
22,Cc1nn(CC(=O)NCCc2ccccc2)c(=O)c2cc3occc3n12,19%
23,COc1ccc(CCNCC(O)Cn2ccc3ccccc32)cc1OC (stereo unspecified),11.5%

row,Structure (SMILES),inhibition
1,COc1ccccc1CC(=O)Nc1ccc([N+](=O)[O-])cc1OC,19.7%
2,C=CCn1c(-c2ccc(Cl)cc2)ccc(C#N)c1=O,1.15%
3,CCOC(=O)Nc1ccc2c(c1)N(C(=O)CCN1CCN(CCO)CC1)c1ccccc1CC2,-8.36%
4,C[C@@H]1C[C@@H]2O[C@H]2/C=C\C=C\C(=O)Cc2c(Cl)c(O)cc(O)c2C(=O)O1,79.3% (active)
5,Cc1cc(NC(=O)CCC(=O)N(Cc2ccccc2)C(C(=O)NC2CCCC2)c2ccc(C)o2)no1 (stereo unspecified),16.1%
6,CC(=O)c1ccc(OCCCC(=O)Nc2ccc(C)c(S(=O)(=O)N3CCOCC3)c2)cc1,13.1%
7,Oc1ccc(/C=N/Nc2nc(-c3ccccc3F)nc3ccccc23)c(O)c1,69% (active)
8,C/C(=N\NC(=O)c1ccc(CSc2nc(C)cc(C)n2)cc1)C1CCCCC1,11.2%
9,Cn1c(Nc2cccc(Cl)c2)nc2ccccc21,-18.1%
10,O=[N+]([O-])c1ccccc1/C=C/CN1CCCC(CO)C1 (stereo unspecified),3.12%
11,COc1cccc(NC(=O)[C@H](Cc2c[nH]c3ccccc23)NC(=O)[C@@H]2Cc3ccccc3CN2)c1,94.4% (active)
12,Nn1cnnc1N/N=C/c1cc([N+](=O)[O-])c(Cl)cc1Cl,-3.78%
13,COc1ccc(Cl)cc1NC(=O)CN(C)C(=O)c1cc2ccccc2cc1OC,29.4%
14,CCSc1nsc(NC(=O)Nc2cccc(C(C)=O)c2)n1,62.3% (active)
15,CCOc1ccccc1NC(=O)Cn1nnc(C(=O)NCc2cccs2)c1N,61.5% (active)
16,Cc1cccc(CN2CCC(CNC(=O)Nc3ccc(F)c(Cl)c3)CC2)c1,51.6% (active)
17,CCCCn1c(N)c(N(CCC(C)C)C(=O)COC(=O)c2ccc(CC)cc2)c(=O)[nH]c1=O,5.72%
18,CCOC(=O)Nc1ccc2c(c1)N(C(=O)CCCl)c1ccccc1[S@]2=O,84.3% (active)
19,CC(=O)NCC(=O)NC1CCCc2c1cnn2-c1ccccc1F (stereo unspecified),-11.2%
20,CCN(CC(=O)NCc1ccc(F)cc1)S(=O)(=O)c1ccc(Cl)s1,-3.24%
21,COc1cc(C(=O)Nc2cc(C(F)(F)F)ccc2N2CCOCC2)ccc1O,15.4%
22,CN(C)CCCN(C(=O)c1ccc(S(=O)(=O)N2CCCCCC2)cc1)c1nc2cc3c(cc2s1)OCCO3,52.3% (active)
23,O=C(CCl)NNc1nc(-c2ccccc2)c2cc(Cl)ccc2n1,19.7%

row,Structure (SMILES),inhibition
1,CCOC(=O)C(Sc1ncc(C#N)c(N)n1)C(C)C (stereo unspecified),15.2%
2,CC1(C(=O)NNC(=S)NCC2CCCO2)CC1(Cl)Cl (stereo unspecified),9.98%
3,CC(=O)c1ccc(NC(=S)N(Cc2ccccc2)C(C)C2CC2)cc1 (stereo unspecified),29.9%
4,COc1ccc(/C=C/C(=O)Nc2ccc(C)cc2)cc1S(=O)(=O)N1CCOCC1,18.3%
5,O=C(N[C@@H](Cc1c[nH]c2ccccc12)C(=O)O)OCC1c2ccccc2-c2ccccc21,-20.2%
6,Cc1ccccc1C(OCCN(C)C)C1CCCCC1 (stereo unspecified),25.8%
7,COc1ccc(-c2c(C(C)=O)c(C)nc3sc4c(=O)n(-c5ccc(C)cc5)nnc4c23)cc1,16.5%
8,COc1cccc(/C=N/Nc2cc(C)nc(-c3ccccc3O)n2)c1O,93.4% (active)
9,COc1cccc(NC(=O)COC(=O)c2ccc3ccccc3n2)c1,-8.32%
10,OCC[C@H]1C[C@@H](O)[C@H](O)[C@]2(OCCCc3ccccc32)O1,8.75%
11,CC(=O)C1=C(O)C(=O)N(c2ccc(Br)cc2)C1c1ccc([N+](=O)[O-])cc1 (stereo unspecified),16.7%
12,CC1(C)CC(=O)C=C(c2cccc3c2Oc2ccccc2S3)C1,2.33%
13,COc1ccc(CCNc2ncnc3nc[nH]c23)cc1OC,18.1%
14,Cn1c(C(=O)NCCc2ccsc2)cc2c(=O)n(C)c3ccccc3c21,-6.58%
15,COc1ccc(-c2nnc(NC(=O)CS(=O)(=O)c3ccc(Cl)cc3)o2)c(OC)c1,-3.12%
16,Cc1cccc(-n2c(C)cc(/C=N\NC(=O)c3cccs3)c2C)c1,67.2% (active)
17,CS(=O)(=O)c1ccc(Cl)c(NC(=O)COC(=O)c2ncc(Cl)c(Cl)c2Cl)c1,13.8%
18,CCS(=O)(=O)N1CCC(N2CCN(c3ccccc3)CC2)CC1,1.56%
19,c1coc(CNc2ncnc3ccccc23)c1,-3.14%
20,O=C(N/N=C/c1ccc([N+](=O)[O-])cc1)c1c[nH]c2ccccc12,12%
21,COc1cc(C#Cc2ccc3cc(CCCO)oc(=O)c3c2)cc(OC)c1,38.9%
22,NC(=O)Nc1ccc(C(=O)OCC(=O)NC2CCCc3ccccc32)cc1 (stereo unspecified),-3.47%
23,CCOC(=O)C1C(c2ccc(OC)c(OC)c2)c2c([nH][nH]c2=O)CC1(C)O (stereo unspecified),-7.74%

row,Structure (SMILES),inhibition
1,C=CCN(CC=C)S(=O)(=O)c1ccc(C(=O)Nc2sc3c(c2C(N)=O)CCCCC3)cc1,92.8% (active)
2,O=C1/C(=C/c2ccc(F)cc2)SC(=S)N1CCCC(=O)N1CCCCC1CCO (stereo unspecified),81.8% (active)
3,COc1cc(C(=O)OCc2cc(=O)n3ccsc3n2)ccc1OC(C)C,-18.9%
4,O=C1c2ccccc2C(=O)C1c1ccccc1F,-3.2%
5,Cc1nc(Nc2ccc(S(=O)(=O)N3CCCC3)cc2)c2nnn(Cc3ccccc3)c2n1,3.4%
6,Cc1ccc2nc(N(CCN(C)C)C(=O)C3=COCCO3)sc2c1,23.3%
7,COC(=O)[C@@]1(C)[C@H]2C(=O)N(Cc3ccccc3)C(=O)[C@H]2[C@H]2CN=C(SCC3CC3)N21,16.2%
8,Cc1cccnc1NC(=O)c1cccc(S(=O)(=O)N2CCN(c3ccc(F)cc3)CC2)c1,28.4%
9,CCC(C)c1ccccc1NC(=O)CN(C)CC(=O)Nc1ccccc1SC (stereo unspecified),9.56%
10,CC1(C)NC(=O)N(CCCCSc2ccc(Cl)cc2)C1=O,5.07%
11,COC(=O)c1cc(OCC(=O)NC2CCCc3ccccc32)cc(C(=O)OC)c1 (stereo unspecified),1.41%
12,CC(=O)Nc1ccc(NC(=O)C(NS(=O)(=O)c2ccc3c(c2)OCCO3)C(C)C)cc1 (stereo unspecified),1.24%
13,CC(=O)c1nc2ccccc2n1Cc1ccccc1,4.16%
14,Cc1cccc(NC(=O)c2cccc(S(=O)(=O)N3CCCC3)c2)n1,-8.96%
15,Cc1cccc(NC(=O)NC(=S)NC(=O)c2ccccc2)c1,-38.5%
16,Cc1ccc(F)cc1S(=O)(=O)Nc1cccc(C(=O)N2CCCC(C(N)=O)C2)c1 (stereo unspecified),17.8%
17,O=C(NCc1nnc(SCC(=O)N2CCCCCC2)o1)c1ccc(F)cc1,10.6%
18,CCN(CC)c1ccc(C(=O)c2cnc(/N=C/N(C)C)s2)cc1,-23.2%
19,O=C(NCCCCO)C(F)(F)C(F)(F)C(F)(F)C(=O)NCCCCO,-22.9%
20,Cc1cc(C)c(S(=O)(=O)N(C)CC(=O)NCC2CCCO2)c(C)c1 (stereo unspecified),0.089%
21,CCOc1ccc(C(C)=O)cc1COC(=O)c1cnc(Cl)c(Cl)c1,97.4% (active)
22,Cc1[nH]c(C)c(S(=O)(=O)N2CCN(c3cccc(C(F)(F)F)c3)CC2)c1C(=O)N1CCCCC1,76.3% (active)
